Here are results for six molecules from PubChem BioAssay.

Molecules are shown by their SMILES. The source made the active and inactive calls.

In assay [1] the test system is Human papillomavirus type 1a protein E7 (residues 44-93). Put plainly: small molecules binding HPV E7 44-93 – biochemical, small-molecule microarray, residues 44-93, 635 nm fluorescence, primary screen (AID 1108).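 Further: E7 fragment applied at 1 µg/mL in TBST for 1 h at 4 C; score combines spot fluorescence with its signal to noise ratio.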 To be noted: fluorescence 635 nm, higher = more signal.
The nature of assay [2]: hepatitis C replication reporter changes, two-sided – Huh7 cells, luciferase reporter, HCV replication inhibitor project, primary screen (AID 1109).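 Further: huh7 hepatoma cells harbouring a luciferase neomycin HCV replicon reporter; luciferase luminescence as measure of HCV replicon replication; test concentration not given here.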 The following applies: Huh7 HCV replicon luciferase reporter, 48 h; higher = more signal. In general terms: Reporter assays use an easily measured gene product as a stand-in for the process of interest.
Assay [3] concerns the target Left-right determination factor 2 (Homo sapiens) (UniProt O00292). The assay can be described thus: small molecules binding LEFTY2 protein – biochemical, small-molecule microarray, 635 nm fluorescence scan, primary screen (AID 1110). To be noted: higher = more signal.
Assay [4] deals with Calmodulin-1 (Homo sapiens) (UniProt P0DP23). The assay can be described thus: small molecules binding calmodulin-1 with EGTA – biochemical, small-molecule microarray, Cy5-labelled CALM1, profiling panel (AID 1111).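 Further: labelled calmodulin applied in Tris saline Tween buffer holding calcium plus EGTA and DTT.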 To be noted: Cy5-CALM1 binding fluorescence, higher = more signal.
For assay [5] the target is unchanged. Put plainly: small molecules binding Ca-loaded calmodulin-1 – biochemical, small-molecule microarray, Cy5-labelled CALM1, plus calcium, artefact control for SMM control-protein annotation, profiling panel (AID 1112).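 Further: score merges spot fluorescence with signal to noise from triplicate slides.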 To be noted: Cy5-CALM1 binding fluorescence, higher = more signal.
Assay [6] in a line: probe aWnt5a binding to arrayed compounds – biochemical, biotinylated probe, 635/667 nm fluorescence, primary screen (AID 1113).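 Further: score merges 667 nm fluorescence intensity with signal-to-noise per printed feature.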 To be noted: small-molecule microarray, higher = more signal.
Assay [7] can be described thus: probe aShh binding to arrayed compounds – biochemical, biotinylated probe, 635/667 nm fluorescence, primary screen (AID 1114).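 Further: probe is biotin-labelled aShh protein from a stem cell growth factor screen; measures binding of labelled protein to compounds printed on the slide; score merges feature fluorescence at 667 nm with signal-to-noise.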 The following applies: small-molecule microarray, higher = more signal.
A short description of assay [8]: probe aNog binding to arrayed compounds – biochemical, biotinylated probe, 635/667 nm fluorescence, primary screen (AID 1115).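 Further: probe is biotinylated aNog protein used at 0.15 µg/mL for 1 h at 4 C; z-score combines 667 nm fluorescence of each spot with its signal to noise.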 The following applies: small-molecule microarray, higher = more signal.
Assay [9] has as its target Torsin-1A-interacting protein 1 (Homo sapiens) (UniProt Q5JTV8). The assay can be described thus: compound microarray binding of lysate hLAP1 – cell lysate, small-molecule microarray, COS7 lysate, 635/667 nm fluorescence, primary screen (AID 1116). The following applies: 635 nm fluorescence, higher = more signal.
In assay [10] the target is Alpha-bungarotoxin (Bungarus multicinctus) (UniProt P60615). The assay can be described thus: compounds binding labelled alpha-BTX control protein – biochemical, small-molecule microarray, Alexa647 label, 635/667 nm fluorescence, artefact control for SMM control protein annotation, profiling panel (AID 1117). The following applies: alpha-BTX-A647 binding fluorescence, higher = more signal.
Sequence of Alpha-bungarotoxin (Bungarus multicinctus) (P60615 whole entry, looked up): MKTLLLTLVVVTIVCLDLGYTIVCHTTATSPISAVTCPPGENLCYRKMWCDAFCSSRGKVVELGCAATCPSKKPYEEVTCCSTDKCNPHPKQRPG

The target in assay [11] is Albumin (Bos taurus) (UniProt P02769). Put plainly: compounds binding labelled BSA control protein – biochemical, small-molecule microarray, Alexa647 label, 635/667 nm fluorescence, artefact control for SMM control protein annotation, profiling panel (AID 1118).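 Further: score merges 667 nm emission intensity and signal-to-noise per printed compound spot.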 The following applies: BSA-A647 binding, fluorescence 635 nm, higher = more signal.
Sequence of Albumin (Bos taurus) (P02769 whole entry, looked up): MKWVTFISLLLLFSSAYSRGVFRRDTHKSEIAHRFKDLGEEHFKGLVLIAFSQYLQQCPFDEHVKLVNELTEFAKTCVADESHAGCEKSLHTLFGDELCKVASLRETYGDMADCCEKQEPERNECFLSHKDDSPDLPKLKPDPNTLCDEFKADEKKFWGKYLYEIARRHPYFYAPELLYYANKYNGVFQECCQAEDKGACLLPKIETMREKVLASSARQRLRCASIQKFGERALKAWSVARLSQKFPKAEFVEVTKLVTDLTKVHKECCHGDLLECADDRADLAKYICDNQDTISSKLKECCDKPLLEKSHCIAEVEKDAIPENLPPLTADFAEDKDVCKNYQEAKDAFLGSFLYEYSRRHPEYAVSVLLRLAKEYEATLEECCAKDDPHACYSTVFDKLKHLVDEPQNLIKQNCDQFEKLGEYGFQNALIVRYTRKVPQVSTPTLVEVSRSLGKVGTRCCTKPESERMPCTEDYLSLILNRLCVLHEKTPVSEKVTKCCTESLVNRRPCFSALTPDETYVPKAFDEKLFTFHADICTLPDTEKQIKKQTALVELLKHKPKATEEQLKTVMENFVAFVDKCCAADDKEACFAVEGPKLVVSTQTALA
Assay [12] is described as follows: probe aXIP binding to arrayed compounds – biochemical, NeuroSMM set, 635/667 nm fluorescence, primary screen (AID 1119).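 Further: probe is the protein aXip251-270 applied at 1 µg/mL to compound-printed slides; binding of probe to printed compounds measured as 667 nm fluorescence plus signal to noise.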 To be noted: small-molecule microarray, higher = more signal, called active from +8 up or from −8 down.
Assay [13] is described as follows: probe aNOTCH3 binding on compound microarray – biochemical, small-molecule microarray, 635/667 nm fluorescence, primary screen (AID 1120).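 Further: probe is a biotin-tagged antibody raised against NOTCH3 rather than NOTCH3 protein; score merges spot fluorescence near 667 nm with spot signal to noise.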 The following applies: higher = more signal.
Assay [14] is described as follows: probe aNOTCH2 binding on compound microarray – biochemical, small-molecule microarray, 635/667 nm fluorescence, primary screen (AID 1121).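 Further: score merges feature fluorescence read at 667 nm with its signal to noise.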 The following applies: higher = more signal.
The target of assay [15] is Carbonic anhydrase 2 (Homo sapiens) (UniProt P00918). Put plainly: compounds binding carbonic anhydrase 2 – biochemical, small-molecule microarray, Alexa647-labelled CAII, profiling panel (AID 1122). To be noted: CAII-A647 binding fluorescence, higher = more signal.
Assay [16] can be described thus: COS7 lysate on small-molecule microarray, probe aHis, 635 nm (AID 1123).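 Further: z-score combines 667nm fluorescence intensity with signal-to-noise per printed compound spot.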 The following applies: COS7 cell lysate, fluorescence, higher = more signal.
Assay [17] is described as follows: probe aLAP1 signal on lysate-treated microarray – cell lysate, small-molecule microarray, COS7 lysate, primary screen (AID 1124).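 Further: lysate comes from COS7 cells expressing LAP1 and is applied at 0.3 µg/mL; score merges spot fluorescence near 667 nm with signal-to-noise over triplicate slides.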 To be noted: probe aLAP1, fluorescence, higher = more signal.
The subject of assay [18] is Sam68 (KHDRBS1). Put plainly: compounds binding KHDRBS1 protein – biochemical, small-molecule microarray, 635 nm fluorescence, primary screen (AID 1125).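 Further: score merges 667 nm channel intensity with signal to noise over triplicate slides.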 The following applies: higher = more signal.
For assay [19], the system named is Chordin-like protein 2 (CHRDL2). The assay can be described thus: compounds binding chordin-like 2 – biochemical, small-molecule microarray, 635 nm fluorescence, primary screen (AID 1126).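 Further: printed compound slides probed with Chrdl2 protein at 4 µg/mL for 1 h at 4 C; score merges 667 nm emission intensity with signal to noise over three replicate slides.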 The following applies: fluorescence 635 nm, higher = more signal.
Assay [20] addresses Concanavalin-A (Canavalia ensiformis) (UniProt P02866). Put plainly: compounds binding concanavalin A lectin – biochemical, small-molecule microarray, Alexa647 label, 635 nm, artefact control for SMM control protein annotation, primary screen (AID 1127).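 Further: z combines 667 nm emission intensity with signal-to-noise across three replicate slides.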 To be noted: ConA-A647 binding fluorescence, higher = more signal.

Sequence of Left-right determination factor 2 (Homo sapiens) (O00292 whole entry, looked up): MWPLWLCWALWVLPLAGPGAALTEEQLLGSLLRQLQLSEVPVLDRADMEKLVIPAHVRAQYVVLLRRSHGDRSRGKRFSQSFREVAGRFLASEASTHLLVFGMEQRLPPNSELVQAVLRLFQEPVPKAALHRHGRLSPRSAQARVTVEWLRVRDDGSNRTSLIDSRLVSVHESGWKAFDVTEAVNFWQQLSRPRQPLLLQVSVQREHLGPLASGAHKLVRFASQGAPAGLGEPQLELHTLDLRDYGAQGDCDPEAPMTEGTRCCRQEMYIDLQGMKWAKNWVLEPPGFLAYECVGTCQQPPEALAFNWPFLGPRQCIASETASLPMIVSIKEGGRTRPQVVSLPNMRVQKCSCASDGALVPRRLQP
Sequence of Torsin-1A-interacting protein 1 (Homo sapiens) (Q5JTV8 whole entry, looked up): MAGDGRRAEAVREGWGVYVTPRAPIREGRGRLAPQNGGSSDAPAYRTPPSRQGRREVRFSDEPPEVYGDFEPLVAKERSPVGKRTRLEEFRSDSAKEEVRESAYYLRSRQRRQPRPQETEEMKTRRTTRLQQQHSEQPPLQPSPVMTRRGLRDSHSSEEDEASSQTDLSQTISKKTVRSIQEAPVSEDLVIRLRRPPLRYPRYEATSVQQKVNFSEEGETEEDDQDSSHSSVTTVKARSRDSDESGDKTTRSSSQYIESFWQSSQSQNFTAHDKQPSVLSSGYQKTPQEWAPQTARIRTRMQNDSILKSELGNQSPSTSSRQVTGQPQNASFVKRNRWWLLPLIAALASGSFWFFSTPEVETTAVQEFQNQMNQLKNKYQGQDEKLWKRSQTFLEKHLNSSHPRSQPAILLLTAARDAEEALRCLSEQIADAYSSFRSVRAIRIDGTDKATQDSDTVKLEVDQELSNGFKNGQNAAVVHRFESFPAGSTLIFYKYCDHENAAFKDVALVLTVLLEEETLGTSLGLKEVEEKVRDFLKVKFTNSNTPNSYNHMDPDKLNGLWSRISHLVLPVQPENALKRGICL
Sequence of Concanavalin-A (Canavalia ensiformis) (P02866 whole entry, looked up): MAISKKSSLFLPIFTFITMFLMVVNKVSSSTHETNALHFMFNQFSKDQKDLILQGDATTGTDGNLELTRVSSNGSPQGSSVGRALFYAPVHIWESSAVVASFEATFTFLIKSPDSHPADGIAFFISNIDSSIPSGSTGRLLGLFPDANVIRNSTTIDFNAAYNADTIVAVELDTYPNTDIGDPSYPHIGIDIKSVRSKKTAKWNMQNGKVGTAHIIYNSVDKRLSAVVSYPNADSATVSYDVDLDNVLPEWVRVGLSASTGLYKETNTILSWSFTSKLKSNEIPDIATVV

With `COC(=O)c1ccc([C@H](NC(=O)c2ccccc2)[C@]2(C)C[C@H]2C2CCCCC2)cc1`, the composite z-score in assay [1] was 1.3; in [3], -0.254; in [4], 1.73; in [5] it was 1.47; in assay [6], 0.0805; in [7], 0.315. The composite z-score was 1.68 in assay [8]; 0.462 in assay [9]; 1.09 in assay [10]; 0.543 in [11]; 0.237 in [13]; -0.0282 in assay [14]. The composite z-score in assay [15] is 0.158; in assay [16] it was 1.89; in assay [17], 0.416; in assay [18], 0.715; in [19], -0.941; in [20], 0.551. In assay [2], the z-score is -1.61. Also, in assay [12], the composite Z-score was 0.293 (inactive).
As for `C=C(CCCC)/C(=C/C[C@H](OC(C)=O)c1cccc(OCCO)c1)c1cc(C(=O)OC)ccc1OC`, the composite z-score in assay [1] was -0.323; in assay [3], -0.277; in [4], -0.343; in assay [5], -1.12; in assay [6] it was -0.0721; in [7] it was 0.0062. The composite z-score in assay [8] is 0.257; in assay [9] it was 0.455; in [10], -0.0712; in assay [11] it was 0.387; in [13], -0.21; in [14], -0.132. Moreover, the composite z-score in assay [15] is 0.355; in assay [16], -0.148; in assay [17] it was 0.147; in [18], 0.302; in assay [19], -0.149; in assay [20] it was -0.795. Further, in assay [2], the z-score is -1.95. For the same molecule, the composite Z-score in assay [12] is -0.822 (inactive).
On to `C=CCC(OC(C)=O)[C@@H]1[C@@H](N(Cc2cc3ccccc3o2)C(=O)c2cccc3ccccc23)c2cc(OCCCO)ccc2N1C(=O)c1ccc2ccccc2c1` (stereo not given in full), for which the composite z-score in assay [1] was -0.0617; in assay [3], -0.338; in [4] it was -0.0758; in assay [5], 0.63; in [6] it was 0.0047; in [7], -0.138. Besides, the composite z-score in assay [8] was -0.12; in [9], 0.414; in assay [10], 0.0671; in assay [11], 0.163; in [13], -0.0647; in assay [14], -0.0906. For the same molecule, the composite z-score in assay [15] is 0.229; in assay [16] it was 0.542; in assay [17], -0.177; in assay [18], -0.0368; in assay [19] it was 0.556; in [20] it was -0.259. The same molecule returned a z-score in [2] of -0.0143. For the same molecule, the composite Z-score in assay [12] was -0.73 (inactive).
With `COc1ccc(CC[C@H](O)c2cccc(OCC(=O)OC(C)(C)C)c2)cc1`, the composite z-score in [1] was 1.38; in [3] it was 0.461; in assay [4], 0.829; in [5], -0.271; in assay [6], 0.0181; in assay [7], 0.167. Also, the composite z-score was -0.216 in assay [8]; 1.27 in assay [9]; 0.737 in assay [10]; 0.625 in [11]; -0.0014 in [13]; -0.0876 in assay [14]. Also, the composite z-score was 0.29 in assay [15]; 1.34 in assay [16]; 0.341 in assay [17]; 1.33 in assay [18]; 0.723 in assay [19]; 1.2 in assay [20]. In [2], this molecule had a z-score of -1.12. The composite Z-score in [12] was 0.0178 (inactive).
Regarding `CC(C)C(=C=CC[C@@H](O)c1ccccc1OCCO)C[C@@H](O)c1cc(Cl)cc(Cl)c1O`, the composite z-score in assay [1] was 1.48; in assay [3] it was 0.744; in [4], 0.341; in [5], -0.538; in assay [6], -0.0735; in assay [7], -0.153. For the same molecule, the composite z-score in assay [8] was 0.432; in assay [9], -0.197; in assay [10], 1.54; in assay [11], 0.77; in assay [13], 0.156; in [14], -0.147. Moreover, the composite z-score in assay [15] was 0.68; in [16], 1.76; in [17], 0.632; in assay [18], 1.26; in assay [19], 0.784; in [20], 0.612. In addition, in assay [2], the z-score is -3.27. The composite Z-score in [12] is -0.235 (inactive).
Turning to `C=CC[C@@]12N=C(c3ccc(OCCCO)cc3)O[C@@H]1c1ccccc1N(Cc1ccccc1)C2=O`, the composite z-score is 0.598 in assay [1]; 0.657 in [3]; 0.792 in assay [4]; 0.355 in assay [5]; 0.127 in assay [6]; -0.114 in assay [7]. Further, the composite z-score was determined as 1.1 in assay [8]; 1.16 in assay [9]; 0.858 in assay [10]; 0.0349 in [11]; 0.405 in assay [13]; 0.14 in assay [14]. For the same molecule, the composite z-score turned out to be 0.463 in [15]; 3.15 in [16]; 0.532 in assay [17]; 1.3 in [18]; 1.43 in assay [19]; 1.02 in assay [20]. The same molecule registered a z-score in assay [2] of -2.27. Further, the composite Z-score in [12] was 0.407 (inactive).
